Bioassay records (PubChem BioAssay)
Pol eta inh – inhibitors of human DNA polymerase eta | 1.2% of 390,000 active | recombinant Pol eta, fluorescent DNA replication assay | Potency, µM (highest dose often 114 µM), inactives show at the top dose activity change, negative = inhibition, hits mostly inhibitors | Q9Y253; also: potency is read from the fitted curve at half-maximal effect; % is scaled to controls: 0 for no effect and ±100 for the full control effect
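Pol eta (10 nM) was preincubated with compounds for 15 min at room temperature, after which fluorescent replication substrate (50 nM final) was added to start the reaction. Fluorescence was read kinetically at 0 and 10 min.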
Pol iota inh – DNA polymerase iota (human) inhibition. Potency, µM (doses to about 115 µM), without a hit: at the top dose activity, negative = inhibition, hits mostly inhibitors. Q9UNA4. Pol iota fluorescent replication assay, 10 min. AID 588590. 1% of 390,000 active; also: potency is read from the fitted curve at half-maximal effect
Target sequence (Q9UNA4 whole entry, looked up): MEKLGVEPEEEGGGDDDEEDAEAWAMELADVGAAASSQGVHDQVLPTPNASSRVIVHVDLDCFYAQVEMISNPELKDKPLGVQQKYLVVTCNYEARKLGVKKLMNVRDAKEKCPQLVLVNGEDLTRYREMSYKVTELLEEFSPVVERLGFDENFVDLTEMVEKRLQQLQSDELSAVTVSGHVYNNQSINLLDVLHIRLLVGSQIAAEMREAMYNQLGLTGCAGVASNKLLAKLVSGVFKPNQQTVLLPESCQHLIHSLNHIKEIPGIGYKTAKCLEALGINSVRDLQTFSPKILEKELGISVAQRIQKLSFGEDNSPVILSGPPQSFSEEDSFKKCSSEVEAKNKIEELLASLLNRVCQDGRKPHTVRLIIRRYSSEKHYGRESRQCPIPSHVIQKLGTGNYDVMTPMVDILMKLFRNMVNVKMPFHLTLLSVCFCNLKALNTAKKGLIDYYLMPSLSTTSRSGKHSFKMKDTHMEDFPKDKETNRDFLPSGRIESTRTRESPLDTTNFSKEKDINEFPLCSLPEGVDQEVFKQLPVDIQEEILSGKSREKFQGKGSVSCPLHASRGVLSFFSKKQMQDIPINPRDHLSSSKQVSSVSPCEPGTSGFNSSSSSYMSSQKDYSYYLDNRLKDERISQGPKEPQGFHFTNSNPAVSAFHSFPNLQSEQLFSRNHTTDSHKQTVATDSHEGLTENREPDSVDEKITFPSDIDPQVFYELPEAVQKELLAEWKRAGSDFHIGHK
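Fluorescent replication assay read twice, at 0 min and 10 min after adding 50 nM (final) substrate. Enzyme (10 nM) and compounds were first incubated 15 min at room temperature; enzyme-free buffer wells were negative controls.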
PI5P4Ka inh – PI5P4K alpha (human) kinase inhibition | max response, % | 1.2% of 330,000 active | P48426 | AID 652105 | PI5P4Kalpha enzyme, ADP-Glo luminescence, 60 min; stronger effect = lower value; active = max response of -50% or lower; inconclusive = between -30% and -50%; inactive = -30% or higher; also: value at the top dose of about 77 µM; % is scaled to controls: 0 for no effect and ±100 for the full control effect
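Compounds were pin-transferred onto PI5P4Kalpha and substrate in HEPES pH 7.4 buffer with EGTA, CHAPS and 5% DMSO. ATP (5 microM final) started the reaction, which ran 60 minutes at room temperature before ADP-Glo detection.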
WRN inhibitor – WRN helicase (human) inhibition. Q14191. WRN helicase unwinding, fluorescent forked duplex, kinetic. Potency, µM (doses to about 114 µM), inactives show at the top dose activity change, negative = inhibition, usual class: inhibitors. 0.46% of 360,000 active. AID 651768; also: potency is read from the fitted curve at half-maximal effect; % is scaled to controls: 0 for no effect and ±100 for the full control effect; nearly all actives have a fitted effect of over 55% in size
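Kinetic red-fluorescence monitoring (525/598 nm) tracks WRN helicase activity after 100 nM fluorophore-quencher forked duplex and 2 mM ATP are added to 20 nM enzyme pretreated 15 min at room temperature with compound.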
Pol beta inh – blocks human DNA polymerase beta activity. P06746. Pol beta primer extension/strand displacement, fluorescence kinetic. Potency, µM (titrated, usually from 114 µM), for inactives: at the top dose activity change, negative = inhibition, usual class: inhibitors. 1.3% of 340,000 active. AID 485314; also: potency is read from the fitted curve at half-maximal effect; % is scaled to controls: 0 for no effect and ±100 for the full control effect
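Pol beta (10 nM) was preincubated with compound for 15 min at room temperature. The reaction was then started with 50 nM substrate and read immediately and after a further 10 min at room temperature.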
Pol kappa inh – DNA polymerase kappa (human) inhibition; Q9UBT6; purified Pol kappa, fluorescent DNA synthesis assay, 10 min; Potency, µM (titrated, usually from 107 µM), for inactives: at the highest dose activity, negative = inhibition, usual class: inhibitors; 0.53% of 400,000 active; AID 588579; also: potency is read from the fitted curve at half-maximal effect; % is scaled to controls: 0 for no effect and ±100 for the full control effect
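Enzyme at 10 nM met test compounds for 15 min at room temperature. Substrate addition (50 nM final) began the reaction, which was monitored by fluorescence at 0 and 10 min.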
* = called active by the depositor; [ ] = another dose, or the depositor's remark. Shown are actives, neighbours in structure and some others; about 2.8% of the full set was active somewhere. Unless noted, calls follow the shape of the dose curve; as a rule, active = well fitted curve in the direction sought with a large enough effect; inconclusive = small, poorly fitted or top-dose-only effect, or another doubt; inactive = no such curve, though single readings can be large; an effect the other way counts as inactive or inconclusive.

What do the screens show for `COc1ccc(NC(=O)/C(C#N)=C\c2ccc(Br)o2)cc1`?
Pol eta inh: inconclusive; Pol iota inh: 10µM*; PI5P4Ka inh: -82.5*; WRN inhibitor: inconclusive; Pol beta inh: inconclusive; Pol kappa inh: 79.4µM*

Results for CCOc1ccc(NC(=O)c2cc(C3CC3)nc3c2cnn3C(C)C)cc1OC ?
Pol eta inh: -18.7%; Pol iota inh: -12.1%; PI5P4Ka inh: -2.2; WRN inhibitor: -10.2%; Pol kappa inh: -2.9%

What do the screens show for `CCNc1ccc(S(=O)(=O)N(C)C)cc1NCC(=O)Nc1ccc(F)c(Cl)c1`?
Pol eta inh: -16.9%; Pol iota inh: 89.1µM*; PI5P4Ka inh: 6.4; WRN inhibitor: -12.2%[57.1 µM]; Pol beta inh: -25.8%; Pol kappa inh: -9.8%

What do the screens show for `Cc1ccc(-c2cc(C(=O)N/N=C/c3ccccc3O)n[nH]2)o1`?
Pol eta inh: -14.6%; Pol iota inh: 22.8%; PI5P4Ka inh: -29.1; WRN inhibitor: -2.3%; Pol beta inh: -28.2%; Pol kappa inh: -1.0%

How did O=C(O)/C=C/c1cnc2ccccc2n1 do in these assays?
Pol eta inh: -13.6%; Pol iota inh: 24.5%; PI5P4Ka inh: -0.7; WRN inhibitor: -4.6%; Pol beta inh: -5.3%; Pol kappa inh: -8.6%

What do the screens show for `O=C1OC(c2cccs2)=N/C1=C\c1ccc(-c2ccccc2Cl)o1`?
Pol eta inh: -29.6%; Pol iota inh: inconclusive; WRN inhibitor: -27.7%; Pol beta inh: inconclusive; Pol kappa inh: -12.5%

What do the screens show for `O=C(O)COc1ccc(/C=C/C(=O)c2ccc(C3CCCCC3)cc2)cc1`?
Pol eta inh: 39.8µM*; Pol iota inh: inconclusive; PI5P4Ka inh: 5.0; WRN inhibitor: inconclusive; Pol beta inh: inconclusive; Pol kappa inh: -6.2%

How did Cc1ccc(Nc2n[nH]c(=S)s2)cc1F do in these assays?
Pol eta inh: -11.1%; Pol iota inh: -2.5%; PI5P4Ka inh: -75.6*; WRN inhibitor: inconclusive; Pol kappa inh: -9.9%

What do the screens show for `Cc1cc(C)cc(NC(=O)c2ccc(Cn3nc(C)c(Cl)c3C)o2)c1`?
Pol eta inh: -14.8%; Pol iota inh: 5.8%; PI5P4Ka inh: -1.5; WRN inhibitor: -7.3%; Pol beta inh: -20.0%; Pol kappa inh: -4.5%

What do the screens show for `CCc1ccc(S(=O)(=O)c2cnc(SCC(=O)Nc3ccc(OC)cc3OC)[nH]c2=O)cc1`?
Pol eta inh: -6.1%; Pol iota inh: -24.6%; Pol beta inh: -17.0%; Pol kappa inh: -12.9%

How did Cc1ccc(OCC(=O)Nc2cc(NC(=O)COc3ccc(C)c(C)c3)cc(C(=O)O)c2)cc1C do in these assays?
Pol eta inh: inconclusive; Pol iota inh: -15.3%; PI5P4Ka inh: -3.3; WRN inhibitor: -11.0%; Pol beta inh: 50.1µM*; Pol kappa inh: -20.3%

Results for CCOc1cccc(C(=O)N/N=C/c2ccoc2)c1 ?
Pol eta inh: -16.5%; Pol iota inh: -5.1%; PI5P4Ka inh: -25.0; WRN inhibitor: -8.0%; Pol beta inh: inconclusive; Pol kappa inh: -14.7%

Results for O=C1c2ccc(Oc3cccc([N+](=O)[O-])c3)cc2C(=O)N1c1ccccn1 ?
Pol eta inh: 1.0%; Pol iota inh: -26.4%; PI5P4Ka inh: -10.9; WRN inhibitor: 4.5%; Pol beta inh: -1.0%; Pol kappa inh: -2.4%

How did CS(=O)(=O)c1ccc(N)c(SSc2cc(S(C)(=O)=O)ccc2N)c1 do in these assays?
Pol eta inh: -4.1%; Pol iota inh: inconclusive; PI5P4Ka inh: -80.5*; WRN inhibitor: -0.6%; Pol kappa inh: -15.5%

What do the screens show for `COc1ccccc1NC(=O)C1=C(C)Nc2nc(SCc3ccccc3)nn2C1c1ccccn1` (stereo unspecified)?
Pol eta inh: -3.3%; Pol iota inh: -12.9%; Pol beta inh: -19.1%; Pol kappa inh: -8.2%

How did O=[N+]([O-])c1ccc(-c2nn(-c3ccccc3)cc2/C=N/n2c(-c3ccncc3)n[nH]c2=S)cc1 do in these assays?
Pol eta inh: -5.2%; Pol iota inh: 0.5%; PI5P4Ka inh: -21.5; WRN inhibitor: -0.1%; Pol beta inh: 11.7%; Pol kappa inh: 0.2%

What do the screens show for `COc1ccccc1CNC(=O)c1oc2ccc3c(c2c1C)C(=O)CC(C)(C)O3`?
Pol iota inh: 89.1µM*; Pol beta inh: 1.8%; Pol kappa inh: -18.7%

Results for C#CCOCCOCCOCCNc1nc(N2CCN(C(=O)[C@H](CCCN=C(N)N)n3cc(C(N)[C@H](C)CC)nn3)CC2)nc(N2CCN(C(=O)[C@H](CCCN=C(N)N)n3cc(C(N)[C@@H](C)CC)nn3)CC2)n1 (stereo partly specified) ?
Pol eta inh: -5.0%; Pol iota inh: inconclusive; PI5P4Ka inh: -60.9*; WRN inhibitor: -31.6%; Pol kappa inh: 4.2%

What do the screens show for `COc1cccc(C2CC(=O)Nc3c2c(=O)nc2c(C)cccn32)c1` (stereo unspecified)?
Pol eta inh: -9.5%; Pol iota inh: 14.7%; Pol beta inh: -1.8%; Pol kappa inh: 3.1%

How did N#C/C(=C(/O)c1ccc(-c2cccc([N+](=O)[O-])c2)o1)c1nc2ccccc2s1 do in these assays?
Pol eta inh: 17.8µM*; Pol iota inh: 50.1µM*; PI5P4Ka inh: -53.4*; WRN inhibitor: -31.2%[57.1 µM]; Pol beta inh: -23.3%; Pol kappa inh: inconclusive

How did NC(=O)c1cc[n+](CC2=C(C(=O)O)N3C(=O)[C@@H](NC(=O)[C@H](c4ccccc4)S(=O)(=O)[O-])[C@@H]3SC2)cc1 do in these assays?
Pol kappa inh: 4.23µM*

How did COc1ccc(/C=C2\SC(=Nc3ccccc3Cl)NC2=O)c(OC)c1 do in these assays?
Pol eta inh: -18.5%; PI5P4Ka inh: -20.4; WRN inhibitor: 1.6%

What do the screens show for `CCN(CC)S(=O)(=O)c1ccc(N2CCCC2)c(NC(=O)CSCc2c(C)noc2C)c1`?
Pol eta inh: -2.6%; PI5P4Ka inh: -9.0; WRN inhibitor: 11.2%

Results for O=C(O)c1cccc(N2C(=O)c3ccc4c5c(ccc(c35)C2=O)C(=O)N(c2cccc(C(=O)O)c2)C4=O)c1 ?
Pol eta inh: inconclusive; Pol iota inh: inconclusive; PI5P4Ka inh: -10.3; WRN inhibitor: -4.6%[11.6 µM]; Pol beta inh: inconclusive; Pol kappa inh: -10.1%

How did O=c1cc(CSc2nnnn2-c2ccccc2)[nH]c2[nH]n(-c3ccccc3)c(=O)c12 do in these assays?
Pol eta inh: 13.4%; Pol iota inh: inconclusive; PI5P4Ka inh: inconclusive; WRN inhibitor: -12.9%[57.1 µM]; Pol beta inh: -7.7%; Pol kappa inh: 39.8µM*

How did COC(=O)CCC(=O)OC1(C)C(=O)C=C2C=C3CCCN3C=C2C1=O (stereo unspecified) do in these assays?
Pol eta inh: 50.1µM*; Pol iota inh: inconclusive; PI5P4Ka inh: -15.5; WRN inhibitor: -2.7%; Pol beta inh: -25.7%; Pol kappa inh: inconclusive
